Reference: paper PMC4336329 (PLoS ONE, 2015)
The campaign covered roughly 310,000 compounds. About 14,000 (4.5%) showed an effect of 50% or more. The effect is printed as a negative number. The entries come from a sample that favours strong results as a whole.

Each compound was assayed against human ether-à-go-go-related gene (hERG) potassium channel (human, UniProt Q12809) (assay: primary screen, population patch clamp on CHO cells stably expressing hERG; higher = less effect of the substance).
Sequence of human ether-à-go-go-related gene (hERG) potassium channel (Q12809 whole entry, looked up): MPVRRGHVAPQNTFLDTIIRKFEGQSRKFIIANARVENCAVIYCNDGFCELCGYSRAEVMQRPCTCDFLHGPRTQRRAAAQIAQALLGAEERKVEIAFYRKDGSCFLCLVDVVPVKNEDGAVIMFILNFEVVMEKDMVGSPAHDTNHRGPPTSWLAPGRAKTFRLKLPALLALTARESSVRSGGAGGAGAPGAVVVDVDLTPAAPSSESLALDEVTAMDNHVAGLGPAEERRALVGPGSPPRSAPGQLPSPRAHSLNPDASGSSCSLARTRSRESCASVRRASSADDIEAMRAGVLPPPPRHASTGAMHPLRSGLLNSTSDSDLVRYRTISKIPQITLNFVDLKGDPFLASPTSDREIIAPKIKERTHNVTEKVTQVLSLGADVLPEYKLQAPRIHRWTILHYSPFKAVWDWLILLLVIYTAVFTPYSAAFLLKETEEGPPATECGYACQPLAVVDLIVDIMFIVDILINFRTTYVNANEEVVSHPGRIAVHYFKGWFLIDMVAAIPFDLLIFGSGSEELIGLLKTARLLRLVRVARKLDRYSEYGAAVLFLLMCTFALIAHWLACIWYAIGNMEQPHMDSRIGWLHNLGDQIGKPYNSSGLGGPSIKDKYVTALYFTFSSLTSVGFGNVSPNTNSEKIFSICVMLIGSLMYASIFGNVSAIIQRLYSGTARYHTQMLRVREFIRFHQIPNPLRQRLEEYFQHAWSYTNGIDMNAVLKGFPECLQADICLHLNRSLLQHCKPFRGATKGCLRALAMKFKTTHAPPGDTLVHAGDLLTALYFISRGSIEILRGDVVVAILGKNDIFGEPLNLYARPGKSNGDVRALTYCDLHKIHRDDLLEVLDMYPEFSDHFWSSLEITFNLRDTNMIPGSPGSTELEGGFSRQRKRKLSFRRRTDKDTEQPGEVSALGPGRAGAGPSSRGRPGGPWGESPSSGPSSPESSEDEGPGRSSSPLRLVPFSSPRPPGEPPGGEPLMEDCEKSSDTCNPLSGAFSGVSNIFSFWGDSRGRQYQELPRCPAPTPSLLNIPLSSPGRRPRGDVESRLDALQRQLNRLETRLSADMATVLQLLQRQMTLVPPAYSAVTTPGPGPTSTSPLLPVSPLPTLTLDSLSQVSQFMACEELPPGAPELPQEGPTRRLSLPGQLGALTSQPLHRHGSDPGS
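Note: peak tail current of the secondary pulse compared with the same well before compound.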

Row | Compound | hERG current change (%, negative = inhibition) at 10uM
1 | CCc1cc2ccccc2nc1Cl | 6.29%
2 | O=C(c1ccc(Br)cc1)N1CCN(S(=O)(=O)c2ccccc2)CC1 | -38.5%
3 | CCN1CCN(c2ccc(S(=O)(=O)N3CCCC3)cn2)CC1 | 16.2%
4 | Cc1noc(C)c1S(=O)(=O)N1CCC(C(=O)N2CCN(c3ccc(Cl)cc3)CC2)CC1 | -51.7%
5 | COc1ccccc1N1CCN(C(=O)c2ccc(-c3ccccc3)cc2)CC1 | -5.25%
6 | CCCCOc1ccc(C(=O)N/C(=C/C=C/c2ccccc2)C(=O)N2CCOCC2)cc1 | -5.66%
7 | COC(=O)c1ccc(N2CCN(S(=O)(=O)c3ccc(Br)cc3)CC2)c([N+](=O)[O-])c1 | 10.6%
8 | CCCCCn1c(CN2CCN(C(=O)OCC)CC2)nc2c1c(=O)[nH]c(=O)n2C | -69.8%
9 | CC(C)c1ccc(-c2c(NCCc3ccccc3)c(=O)c2=O)cc1 | 22.1%
10 | O=S(=O)(c1cccs1)N1CCN(CC(O)COC2CCCc3ccccc32)CC1 (centres unmarked) | -25.1%
11 | CCCCCCn1c(SCC(=O)OC)nc2c1c(=O)[nH]c(=O)n2C | -70.1%
12 | CC(C)CC(=O)N1CCC(N(CCc2ccccc2)Cc2ccccc2)CC1.O=C(O)C(=O)O | -46.8%
13 | CCOC(=O)c1c(NC(=O)CSc2ncccn2)sc2c1CC(C)(C)NC2(C)C | -55.9%
14 | Cl.O=C(CCN1CCOCC1)c1ccccc1 | 3.53%
15 | COc1ccc(CSc2nnnn2C)cc1F | -6.74%
16 | COc1c(F)c(F)c(C(=O)Nc2ccccc2N2CCN(C(=O)C(C)C)CC2)c(F)c1F | 6.51%
17 | Cc1ccc2oc(C(=O)NCC(c3ccco3)N3CCCC3)c(C)c2c1 (centres unmarked) | -33.8%
18 | COc1ccc(-c2nnn(Cc3nc(N)nc(N4CCOCC4)n3)n2)cc1OC | -0.202%
19 | CN(C)CCN(C(=O)CCS(=O)(=O)c1ccccc1)c1nc2c(F)cccc2s1 | 13.6%
20 | Cn1c(SCC(=O)N2CCN(c3cccc(Cl)c3)CC2)nnc1-c1ccncc1 | -55.9%
21 | O=c1c(C=NCc2cccnc2)c(C(F)(F)F)[nH]n1-c1nc2ccccc2s1 | 9.04%
22 | Cn1c(CCN2CCCCC2)nc2cc(NC(=O)NC3CCCCC3)ccc21 | 0.766%

Row | Compound | hERG current change (%, negative = inhibition) at 10uM
23 | COc1ccc(Cl)cc1NC(=O)CN(C)C(=O)c1cn(-c2ccccc2)nc1-c1cccnc1 | -59.9%
24 | COc1cc2c3nnc(-c4ccc(F)cc4)c-3cn(Cc3cccc(F)c3)c2cc1OC | 29.7%
25 | CSc1ccccc1OCc1cc(C(=O)NCc2csc(C(C)C)n2)no1 | -9.57%
26 | COc1ccc(NC(=O)[C@H](NC(=O)[C@@H]2Cc3ccccc3CN2)c2ccccc2)cc1 | -50.3%
27 | Cc1ccc(OCCC(=O)Nc2ccc(C)c(F)c2)cc1 | -50.6%
28 | Cc1ccc(OCCC(=O)Nc2ccc(F)c(Cl)c2)cc1 | 5.65%
29 | CCN1CCN(CC(=O)Nc2sc3c(c2C#N)CCC(C)C3)CC1 (centres unmarked) | -51.7%
30 | Cc1ccc(S(=O)(=O)N2CCN(c3ccc(C(F)(F)F)cc3[N+](=O)[O-])CC2)cc1 | -30.8%
31 | COc1ccc(CN2CCc3c([nH]c4ccccc34)C2)cc1Br | -45.9%
32 | COC(=O)c1cc(S(=O)(=O)NCC2CCN(Cc3ccccc3F)CC2)c[nH]1 | -21.4%
33 | CC1(C)C(=O)N(c2ccccc2)C(=O)c2ccccc21 | 9.68%
34 | CC(C)c1ccc(NC(=O)c2ccc(NS(C)(=O)=O)cc2)cc1 | 3.29%
35 | Cn1cc(CN2CCC(C(O)c3cccs3)CC2)c(-c2ccccc2F)n1 (centres unmarked) | -21.5%
36 | O=C(NCCCN1CCOCC1)c1cc(Cl)ccc1Cl | 11.5%
37 | COc1ccccc1C(=O)Nc1cccc2nc(C)ccc12 | 8%
38 | CCOC(=O)C1=C(C)N=C2SC(C)C(=O)N2C1c1cccc(F)c1 (centres unmarked) | -3.16%
39 | O=C(CN1CCN(C(c2ccccc2)c2ccccc2)CC1)NC(=O)NCc1ccco1 | -5.1%
40 | O=C(Nc1cccc(NC(=O)c2ccccc2Cl)c1)c1cccs1 | 2.54%
41 | CCCCc1cc(=O)oc2cc(OCC(=O)N3CCc4ccccc43)ccc12 | 6.81%
42 | COc1cc(/C=C/C(=O)Nc2nnc(CC(C)C)s2)cc(OC)c1OC | -27.8%
43 | COc1ccc([N+](=O)[O-])cc1N(CC(=O)N1CCN(Cc2ccccc2)CC1)S(C)(=O)=O | 5.94%
44 | CN(C)CCNC(=O)C(=O)Nc1ccc2c(c1)N(S(=O)(=O)c1cccs1)CCC2 | -2.98%
